Reference: PubChem BioAssay (NCI)
Compounds without any hit were thinned out: in the full panel of roughly 79,000, 15% have a hit. Calls of active or inactive are those of the source. Rule as the data show it: active = growth inhibition above about 70%; inactive = the rest.

Tests used:
[1] = NCI Yeast Anticancer Drug Screen. Data for the rad50 strain (AID 155);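 also: 0% = growth of vehicle-only cultures of the same strain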; conditions: S. cerevisiae rad50 strain growth inhibition, active compounds read high
Outline: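 Readout: growth inhibition relative to vehicle-treated cultures. Compound exposure was carried out in a genetically defined yeast strain deficient in DNA damage repair.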

[2] = NCI Yeast Anticancer Drug Screen. Data for the mec2-1 strain (AID 157); conditions: S. cerevisiae mec2-1 strain, active compounds read high
Outline: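 Strain: mec2-1 (DNA repair/cell cycle alteration). Compound exposure, then growth measured; inhibition expressed relative to vehicle.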

[3] = NCI Yeast Anticancer Drug Screen. Data for the sgs1 mgt1 strain (AID 161);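 also: 0% = growth of cultures given vehicle only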; conditions: S. cerevisiae sgs1 mgt1 strain, active compounds read high
Outline: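 Inhibition of yeast growth, normalised to vehicle-treated controls, is reported for a strain bearing genetic alterations in DNA damage repair.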

[4] = NCI Yeast Anticancer Drug Screen. Data for the cln2 rad14 strain (AID 165);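 also: 0% = growth equal to vehicle treated cultures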; conditions: S. cerevisiae cln2 rad14 strain, active compounds read high
Outline: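 Compounds are applied to the cln2 rad14 yeast strain, and growth is then compared with that of vehicle-treated cultures to give inhibition.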

[5] = NCI Yeast Anticancer Drug Screen. Data for the bub3 strain (AID 167); conditions: S. cerevisiae bub3 mutant strain, active compounds read high
Outline: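 Readout: yeast growth inhibition, expressed relative to vehicle-only wells. The test organism is a mutant strain from a panel with lesions in DNA repair or checkpoint genes.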

[6] = NCI Yeast Anticancer Drug Screen. Data for the mlh1 rad18 strain (AID 175); conditions: S. cerevisiae mlh1 rad18 strain growth inhibition, active compounds read high
Outline: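 Read-out is yeast growth inhibition, calculated against vehicle-only controls. The compound was applied to a strain engineered with DNA damage repair alterations.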

[7] = at 5.0 µM (retest, dose inferred, filed as 0.5)
[8] = at 50.0 µM (retest, dose inferred, filed as 5.0)

Measured: growth inhibition

COC12C(COC(N)=O)C3=C(C(=O)C(C)=C(NC(C)C)C3=O)N1CC1NC12 (stereo not given)
inactive: [1]; [7] 5% | [1]; [8] 59% | [1]; at 50.0 µM 47.6% | [2]; [7] 10% | [2]; at 50.0 µM 47.9% | [3]; [7] 13% | [3]; [8] 61% | [3]; at 50.0 µM 48% | [4]; [7] 2% | [4]; at 50.0 µM 52% | [5]; [7] 1% | [5]; [8] 35% | [5]; at 50.0 µM 30.4% | [6]; [7] 31%
active: [2]; [8] 72% | [4]; [8] 76% | [6]; [8] 92% | [6]; at 50.0 µM 78.6%

Sc1nc2ccccc2s1.Sc1nc2ccccc2s1.Sc1nc2ccccc2s1.Sc1nc2ccccc2s1.[Cl][Rh][Cl]
active: [1]; [8] 95% | [1]; at 50.0 µM 95.7% | [2]; [8] 96% | [2]; at 50.0 µM 98.5% | [3]; [8] 97% | [3]; at 50.0 µM 93.3% | [4]; [8] 94% | [4]; at 50.0 µM 97.1% | [5]; [8] 97% | [5]; at 50.0 µM 96.8% | [6]; [8] 96% | [6]; at 50.0 µM 97.7%
inactive: [1]; [7] 20% | [2]; [7] 12% | [3]; [7] 38% | [4]; [7] 0% | [5]; [7] 31% | [6]; [7] 43%

CC(C)NC1CC2CCCCC2CC1c1ccccc1 (stereo not given)
active: [1]; at 50.0 µM 79.8% | [2]; at 50.0 µM 83.3% | [3]; at 50.0 µM 90.9% | [4]; at 50.0 µM 82.3% | [5]; at 50.0 µM 82.4% | [6]; [8] 74% | [6]; at 50.0 µM 88.8%
inactive: [1]; [7] 1% | [1]; [8] 51% | [2]; [7] 4% | [2]; [8] 25% | [3]; [7] 10% | [3]; [8] 68% | [4]; [7] 3% | [4]; [8] 57% | [5]; [7] 17% | [5]; [8] 53% | [6]; [7] 20%

C[CH2][Sn]1([CH2]C)[O]C2C(OC)OC3COC(c4ccccc4)OC3C2[O]1 (stereo not given)
active: [1]; [7] 77% | [1]; [8] 80% | [2]; [8] 70% | [3]; [8] 77% | [5]; at 50.0 µM 71.8%
inactive: [1]; at 50.0 µM 18.4% | [2]; [7] 42% | [2]; at 50.0 µM 61.2% | [3]; [7] 67% | [3]; at 50.0 µM -9.95% | [4]; [7] 68% | [4]; [8] 40% | [4]; at 50.0 µM -21.4% | [5]; [7] 69% | [5]; [8] 40% | [6]; [7] 53% | [6]; [8] 54% | [6]; at 50.0 µM -16.1%

CC1(CO)C(O)CCC2(C)C1CCC1CC3CC12CCC3(O)CO (stereo not given)
inactive: [1]; [7] 4% | [1]; at 50.0 µM -3.35% | [2]; [7] 65% | [2]; at 50.0 µM -18.8% | [3]; [7] 1% | [3]; at 50.0 µM 19.1% | [4]; [7] -13% | [4]; [8] 68% | [4]; at 50.0 µM -0.7% | [5]; [7] -27% | [5]; at 50.0 µM -10% | [6]; [7] 14% | [6]; at 50.0 µM 3.7%
active: [1]; [8] 87% | [2]; [8] 99% | [3]; [8] 80% | [5]; [8] 77% | [6]; [8] 91%

CCCCCCCCc1ccc(OCCN(CCCl)CCCl)cc1
active: [1]; [8] 99% | [1]; at 50.0 µM 98.7% | [2]; [8] 100% | [2]; at 50.0 µM 99.4% | [3]; [8] 99% | [3]; at 50.0 µM 99.1% | [4]; [8] 99% | [4]; at 50.0 µM 99.3% | [5]; [8] 99% | [5]; at 50.0 µM 99.2% | [6]; [8] 99% | [6]; at 50.0 µM 99.2%
inactive: [1]; [7] 3% | [2]; [7] -23% | [3]; [7] -130% | [4]; [7] -2% | [5]; [7] -4% | [6]; [7] 4%

CC1=CC(=O)c2c(O)cccc2C1=O
inactive: [1]; [7] 18% | [2]; [7] 29% | [3]; [7] 19% | [4]; [7] 7% | [5]; [7] 23% | [6]; [7] 30%
active: [1]; [8] 100% | [1]; at 50.0 µM 85.8% | [2]; [8] 99% | [2]; at 50.0 µM 90.1% | [3]; [8] 99% | [3]; at 50.0 µM 92% | [4]; [8] 99% | [4]; at 50.0 µM 90.3% | [5]; [8] 99% | [5]; at 50.0 µM 90.5% | [6]; [8] 98% | [6]; at 50.0 µM 89%

O=C1C=CC(=O)C(Br)C1Br (stereo not given)
active: [5]; at 50.0 µM 71.2%
inactive: [1]; [7] -20% | [1]; [8] 34% | [1]; at 50.0 µM 26.1% | [2]; [7] -8% | [2]; [8] 57% | [2]; at 50.0 µM 35.3% | [3]; [7] -7% | [3]; [8] 66% | [3]; at 50.0 µM 46.3% | [4]; [7] 2% | [4]; [8] 10% | [4]; at 50.0 µM 19.1% | [5]; [7] -1% | [5]; [8] 52% | [6]; [7] 35% | [6]; [8] 57% | [6]; at 50.0 µM 66.2%

c1cc[c]([Pb]([S]c2nc3ccccc3[nH]2)([c]2ccccc2)[c]2ccccc2)cc1
active: [1]; [7] 99% | [1]; [8] 99% | [1]; at 50.0 µM 91.4% | [2]; [7] 100% | [2]; [8] 99% | [2]; at 50.0 µM 92.7% | [3]; [7] 99% | [3]; [8] 99% | [3]; at 50.0 µM 92.2% | [4]; [7] 99% | [4]; [8] 99% | [4]; at 50.0 µM 91.8% | [5]; [7] 99% | [5]; [8] 99% | [5]; at 50.0 µM 91.3% | [6]; [7] 99% | [6]; [8] 99% | [6]; at 50.0 µM 90.3%

CCC[CH2][Pb]([CH2]CCC)([CH2]CCC)[n]1ccnc1
active: [1]; [7] 99% | [1]; [8] 99% | [1]; at 50.0 µM 90.2% | [2]; [7] 99% | [2]; [8] 99% | [2]; at 50.0 µM 92.7% | [3]; [7] 98% | [3]; [8] 98% | [3]; at 50.0 µM 93.7% | [4]; [7] 97% | [4]; [8] 99% | [4]; at 50.0 µM 91.6% | [5]; [7] 99% | [5]; [8] 93% | [5]; at 50.0 µM 92.2% | [6]; [7] 99% | [6]; [8] 99% | [6]; at 50.0 µM 91%
